Bead autofluor – flagged as autofluorescent in microsphere protease counterscreen; compound autofluorescence counterscreen, microsphere flow cytometry; active compounds read high; fluorescence intensity (test concentration not listed); 360,000 compounds, 3.1% hits; in the data active = fluorescence intensity above about 16000; inconclusive = no clear call, values can overlap the other calls
Anthrax LF inh2 – Bacillus anthracis LF protease inhibitors, primary screen, biochemical, multiplex microsphere, MLPCN library. inhibition, % at 10 µM. Lethal factor (Bacillus anthracis), P15917. multiplex microsphere protease cleavage assay. 360,000 compounds, 0.12% hits; also: plate controls were buffer without enzyme for full effect and enzyme alone for no effect
Target sequence (P15917 whole entry, looked up): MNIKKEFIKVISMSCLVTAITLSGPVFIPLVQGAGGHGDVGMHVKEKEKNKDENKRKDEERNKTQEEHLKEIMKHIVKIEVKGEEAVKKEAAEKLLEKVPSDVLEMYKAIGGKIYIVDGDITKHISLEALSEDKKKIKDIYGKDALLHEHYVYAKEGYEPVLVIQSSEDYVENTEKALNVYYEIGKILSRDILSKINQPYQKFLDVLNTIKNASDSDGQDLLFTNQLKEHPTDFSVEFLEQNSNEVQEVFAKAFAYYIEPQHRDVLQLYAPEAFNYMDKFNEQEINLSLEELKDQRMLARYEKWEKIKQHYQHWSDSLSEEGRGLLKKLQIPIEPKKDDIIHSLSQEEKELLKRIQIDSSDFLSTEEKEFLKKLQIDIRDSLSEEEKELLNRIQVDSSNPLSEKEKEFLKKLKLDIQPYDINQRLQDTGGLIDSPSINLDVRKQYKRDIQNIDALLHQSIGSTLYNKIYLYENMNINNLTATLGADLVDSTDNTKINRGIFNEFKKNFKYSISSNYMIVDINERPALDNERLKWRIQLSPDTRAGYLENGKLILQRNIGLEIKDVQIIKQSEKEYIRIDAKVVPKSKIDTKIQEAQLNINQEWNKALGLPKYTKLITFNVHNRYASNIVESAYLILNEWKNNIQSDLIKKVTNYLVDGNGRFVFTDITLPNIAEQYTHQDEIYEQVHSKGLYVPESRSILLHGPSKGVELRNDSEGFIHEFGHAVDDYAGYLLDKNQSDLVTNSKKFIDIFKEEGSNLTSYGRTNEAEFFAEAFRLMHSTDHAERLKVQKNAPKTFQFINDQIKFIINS
BoNT-F LC inh – BoNT/F light chain protease inhibitors, primary screen, biochemical, flow cytometry, MLPCN library; inhibition, % at 10 µM; Botulinum neurotoxin type F light chain protease (Clostridium botulinum); Multiplex microsphere protease cleavage assay; 360,000 compounds, 0.22% hits; in the data active = inhibition above about 35%, passing the limit was not always enough; inconclusive = no clear call, values can overlap the other calls; also: plate controls were buffer without enzyme for full effect and enzyme alone for no effect
BoNT-A LC inh2 – BoNT/A light chain protease inhibitors, primary screen, biochemical, flow cytometry, MLPCN library; Botulinum neurotoxin type A light chain protease (Clostridium botulinum A str. ATCC 3502); multiplex microsphere protease substrate cleavage; inhibition, % at 10 µM; 360,000 compounds, 0.17% hits; AID 588499, 2011; also: plate controls were buffer without enzyme for full effect and enzyme alone for no effect
MazF activator – activators of E. coli MazEF toxin-antitoxin RNase, primary screen, biochemical, fluorescence, uHTS; 350,000 compounds, 0.32% hits; Endoribonuclease toxin MazF (Escherichia coli (strain K12)), P0AE70; FAM/BHQ RNA-DNA oligo cleavage fluorescence, 5 h; activation, % at 20 µM; in the data active = activation above about 50%
* hit, by the source's call. Rows were chosen to be rich in hits. Some 3.7% of all compounds tested hit in one or more screens of this group. Rule as the data show it, unless noted: active = inhibition above about 30%; inconclusive = no clear call, values can overlap the other calls; inactive = below that.

What do the screens show for `CCOc1cccc(CNCCNC(=O)c2nonc2N)c1`?
Bead autofluor: 22612*; Anthrax LF inh2: 0.7; BoNT-F LC inh: -5.3; BoNT-A LC inh2: 0.0; MazF activator: 1.5

Results for COc1ccccc1CC(=O)Nc1ccc(-c2noc(COc3ccc(Cl)c(C)c3)n2)cc1 ?
Bead autofluor: 21393*; Anthrax LF inh2: 0.0; BoNT-F LC inh: 3.7; BoNT-A LC inh2: inconclusive; MazF activator: -2.5

What do the screens show for `CCc1cc[n+](/C(C(=S)Nc2cccc(C)c2)=C(/[O-])c2ccc(C)c([N+](=O)[O-])c2)cc1`?
Bead autofluor: 3019; Anthrax LF inh2: 9.1; BoNT-F LC inh: -22.4; BoNT-A LC inh2: 31.6*; MazF activator: 5.0

Results for CC(=O)Nc1nc(-c2ccc(Cl)cc2)nc(C)c1C(C)=O ?
Bead autofluor: 5272; Anthrax LF inh2: -3.9; BoNT-F LC inh: 35.4*; BoNT-A LC inh2: 3.4; MazF activator: -2.2

Results for Cc1cc(C)cc(OCC(=O)Nc2nonc2NC(=O)COc2cc(C)cc(C)c2)c1 ?
Bead autofluor: 18944*; Anthrax LF inh2: -11.2; BoNT-F LC inh: 1.6; BoNT-A LC inh2: inconclusive; MazF activator: 5.1

What do the screens show for `CCn1c(SCC(=O)N2CCc3ccccc32)nnc1-c1ccncc1`?
Bead autofluor: 7060; Anthrax LF inh2: -12.4; BoNT-F LC inh: -4.9; BoNT-A LC inh2: 0.1; MazF activator: -0.1

What do the screens show for `Cc1c(C(=O)N2CCN(S(=O)(=O)c3ccccc3)CC2)oc2ccc(Br)cc12`?
Bead autofluor: 3668; Anthrax LF inh2: 0.6; BoNT-F LC inh: 1.0; BoNT-A LC inh2: 0.3; MazF activator: -6.0

How did Cc1nn(-c2cccc(Cl)c2)c2c1C(c1ccncc1)C(C#N)=C(N)O2 (centres undefined) do in these assays?
Bead autofluor: 9376; Anthrax LF inh2: 7.9; BoNT-F LC inh: 3.5; BoNT-A LC inh2: -0.4; MazF activator: 4.7

What do the screens show for `Cc1cc2cc(C(c3nnnn3Cc3ccco3)N3CCc4ccccc4C3)c(=O)[nH]c2cc1C` (centres undefined)?
Bead autofluor: 3356; Anthrax LF inh2: -3.5; BoNT-F LC inh: 1.1; BoNT-A LC inh2: 0.8; MazF activator: 15.8

Results for c1ccc(-c2csc(CN3CCCCC3)n2)cc1 ?
Bead autofluor: 3392; Anthrax LF inh2: 0.6; BoNT-F LC inh: -5.2; BoNT-A LC inh2: 0.4; MazF activator: 8.8

How did Cc1ccc(S(=O)(=O)c2cc(C#N)c(=O)[nH]c2N)cc1 do in these assays?
Bead autofluor: 9434; Anthrax LF inh2: -16.8; BoNT-F LC inh: 6.0; BoNT-A LC inh2: -0.1; MazF activator: -12.3

How did O=C(CCCn1c(=S)[nH]c2cc3c(cc2c1=O)OCO3)N1CCN(c2ccccc2F)CC1 do in these assays?
Bead autofluor: 9260; Anthrax LF inh2: -3.3; BoNT-F LC inh: 6.6; BoNT-A LC inh2: 0.2; MazF activator: 10.8

What do the screens show for `COc1ccccc1-c1ccc(=O)n(CC(=O)NC(C)(C)C)n1`?
Bead autofluor: 16772*; Anthrax LF inh2: -0.6; BoNT-F LC inh: -5.6; BoNT-A LC inh2: inconclusive; MazF activator: 6.6

How did COc1ccc(S(=O)(=O)NN=C2CCCC2)cc1 do in these assays?
Bead autofluor: 20396*; Anthrax LF inh2: -1.1; BoNT-F LC inh: 0.1; BoNT-A LC inh2: -1.0; MazF activator: -5.9

What do the screens show for `O=C(Nc1cccc(S(=O)(=O)N2CCOCC2)c1)c1cc2c(s1)CCC2`?
Bead autofluor: inconclusive; Anthrax LF inh2: -9.5; BoNT-F LC inh: -15.9; BoNT-A LC inh2: inconclusive; MazF activator: 3.4

What do the screens show for `Cc1ccc2c(c1)=N/C(=N\c1[nH]c(O)c3ccccc13)N=2`?
Bead autofluor: 3486; Anthrax LF inh2: 5.6; BoNT-F LC inh: 26.8; BoNT-A LC inh2: 3.0; MazF activator: 57.5*

Results for COCC(=O)Nc1c(C(=O)Nc2ccccc2OC)oc2ccccc12 ?
Bead autofluor: 23967*; Anthrax LF inh2: -1.8; BoNT-F LC inh: -5.0; BoNT-A LC inh2: -1.2; MazF activator: 5.8

Results for NS(=O)(=O)c1cc(C(=O)N2CCc3ccccc32)c(Cl)cc1Cl ?
Bead autofluor: 18762*; Anthrax LF inh2: -4.2; BoNT-F LC inh: 1.0; BoNT-A LC inh2: 2.6; MazF activator: 5.6

Results for CCOC(=O)N1CCN(C(=O)C2CCN(Cc3ccc(O)c(OCC)c3)CC2)CC1 ?
Bead autofluor: 4817; Anthrax LF inh2: -3.3; BoNT-F LC inh: -2.5; BoNT-A LC inh2: -0.1; MazF activator: 7.5
